Measured values from PubChem BioAssay AID430 (Sanford-Burnham Center for Chemical Genomics, 2006).
In all, about 63,000 compounds went through this assay and about 1,100 (1.7%) were called active. Many of the other results were omitted from the sample, so actives are more common in it than they were. Results with a measured potency or affinity are listed apart. Values without a mark were called inactive. Cut-off read from the data, not from the text of the source: active = cytotoxicity above about 50%; inactive = the rest.

experiment: HPDE-C7 pancreatic duct cell viability loss – fluorescence, HTS (AID 430); conditions: HPDE-C7 pancreatic duct cells viability, at 10 µM, hits give high values;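 note: cells exposed to compound for 48 hours before viability readout; 0% = vehicle and 100% = reference cytotoxic drug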

| SMILES | cytotoxicity |
| --- | --- |
| COc1ccc(C(CNC(=O)Cc2cc(OC)c(OC)c(OC)c2)N2CCCC2)cc1 (centres undefined) | -31.8% |
| CCOC(=O)c1ccc(N=c2sc(C(=O)OC)cc(=O)n2C2CC2)cc1 | 23.6% |
| Cn1c(=O)c(=O)n(C)c2cc(S(=O)(=O)N3CCCCC3)ccc21 | 2% |
| COc1ccc(C(=O)c2ccc(N(C)C)cc2)c(OC)c1 | 68.7% (active) |
| O=C1CC(c2ccccc2)Sc2ccccc2N1 (centres undefined) | -15% |
| O=c1c2c3nc4ccccc4nc3n(/N=C/c3cccs3)c2ncn1-c1ccccc1 | -19.9% |
| COC(=O)c1ccc(NC(=O)C2CCCN2S(=O)(=O)c2ccc(F)cc2)cc1 (centres undefined) | 2.5% |
| O=C(O)C1C2C=CC(C2)C1C(=O)Nc1ccc(C(=O)N2CCCCC2)c(Cl)c1 (centres undefined) | -20.1% |
| COc1ccccc1-c1nc2n(n1)C(c1ccc(Cl)cc1)C(C(N)=O)=C(C)N2 (centres undefined) | 5.8% |
| C=CCn1c(SCC(=O)NC(=O)NCc2ccco2)nc2sc(CC)cc2c1=O | 57.6% (active) |
| CCCCCCOc1ccc(C(=O)n2cnc(N)n2)cc1 | 71.3% (active) |
| Cc1cccc(N2CCN(CCNC(=O)c3cc4c(s3)CS(=O)(=O)C4)CC2)c1C | -3.7% |
| O=C(Nc1ccccc1N1CCN(C(=O)c2ccccc2)CC1)c1cc2ccccc2o1 | -8.3% |
| C=C(C)COc1ccc(-c2n[nH]c(C)c2Oc2ccccc2OC)c(O)c1 | 61.3% (active) |
| COC(=O)c1ccc(CSc2nnc(NCc3ccccc3)s2)o1 | -3.1% |
| CC[C@H](C)C(=O)O[C@H]1C[C@@H](C)C=C2C=C[C@H](C)[C@H](CC[C@@H]3C[C@@H](O)CC(=O)O3)[C@H]21 | 57.6% (active) |
| c1ccc(Cc2nnc3sc(Nc4ccccc4)nn23)cc1 | 3% |
| Cc1cc(NC(c2cccnc2)c2c(C)[nH]c3ccccc23)no1 (centres undefined) | 5.2% |
| O=C1CSC(c2ccccc2F)N1c1cc(Cl)ccc1O (centres undefined) | 9.2% |
| CCOC(=O)c1c(C2CCN(C(=O)OCC)CC2)nc2ccccn12 | 0% |
| COc1ccc(-c2[nH]ncc2-c2cnc(C)s2)c(O)c1 | 6.4% |
| Cc1ccccc1NC(=O)C1CCCN(S(=O)(=O)c2cnc[nH]2)C1 (centres undefined) | -5.3% |

| SMILES | cytotoxicity |
| --- | --- |
| CC(C)CC(OC(=O)c1ccco1)C(=O)NC1CCCCC1 (centres undefined) | -5.1% |
| CCN(C(C)=O)c1nnc(CSc2nc3ccccc3s2)s1 | 12.1% |
| Cc1ccc(-n2ncc(C#N)c2/N=C/N(C)C)cc1 | 8.6% |
| COc1ccc(S(=O)(=O)N2CCN(c3cccc(C)c3C)CC2)cc1 | 2% |
| Cc1cccc(C#N)c1NC1=CC(=O)CC(C)(C)C1 | -3.4% |
| COc1ccccc1N1CCN(c2cc(N3CCCC3)nc(C)n2)CC1 | 2.7% |
| COCCOC(=O)C1=C(C)NC(SCC(=O)NC(C)(C)C)=C(C#N)C1c1ccco1 (centres undefined) | 10.7% |
| COc1ccc(Cl)cc1NC(=O)N1CCN(S(C)(=O)=O)CC1 | -6.5% |
| CCn1ncc(C2=NOC(C(=O)Nc3cccnc3)C2)c1C (centres undefined) | -4.8% |
| CCCCNC(=O)c1sc(=S)n2c1[nH]c(=O)c1ccccc12 | 70.3% (active) |
| N#CC1=C(SCC(=O)NC23CC4CC(CC(C4)C2)C3)NC(=O)C(C#N)C12CCCCC2 (centres undefined) | 49.7% |
| COC(=O)C1CCN(C(=O)C(C)Oc2ccc(Cl)cc2Cl)CC1 (centres undefined) | -16.4% |
| Clc1ccccc1-c1nnc2sc(-c3ccncc3)nn12 | -13.4% |
| c1ccc(-c2cc(-c3nc(-c4ccccn4)no3)c3ccccc3n2)cc1 | 70.4% (active) |
| CCCn1c(CNc2ccc(Br)cc2)nc2ccccc21 | 50.8% (active) |
| CC1=NC(Nc2nc(C)c3ccccc3n2)=NC(C)(C)C1 | 1.1% |
| N#CCSc1n[nH]c2nc3c(c(=O)n12)C1(CCCC1)Cc1ccccc1-3 | 54.9% (active) |
| Cc1cccc2cc(C#N)c(SCC(=O)N3CCC(C)CC3)nc12 | 8.5% |
| COC(=O)CC(=O)CSc1nc2c(cc1C#N)CCC2 | 76.1% (active) |
| Oc1ccccc1-c1nc(NCc2ccco2)c2ccccc2n1 | 0.8% |
| N#CC(c1nc2ccccc2nc1N1CCCC1)S(=O)(=O)c1ccccc1 (centres undefined) | -10.1% |
| CC(=O)c1ccc(NC(=O)C2CCC(C)NC2=O)cc1 (centres undefined) | -4.9% |

| SMILES | cytotoxicity |
| --- | --- |
| CCc1nnc(NC(=O)CSc2nc3c(cc2C#N)CCCC3)s1 | -1.1% |
| COc1ccc(CCNC(=O)CSc2nnnn2Cc2ccc3c(c2)OCO3)cc1OC | -16.4% |
| O=C(O)c1cccc(CN2C(=O)SC(Nc3ccccc3)C2=O)c1 (centres undefined) | -3.2% |
| Cc1ccc(-c2nnc3n2N=C(c2ccccc2)CS3)cc1 | -4.2% |
| COc1ccc2noc3c2c1C(=O)c1ccccc1-3 | 45.8% |
| CC1(N2CCCCC2)CC2(O)C(=[N+]1[O-])CCC/C2=N\O (centres undefined) | -1.5% |
| CCN1CCN(C(C(=O)NC2CCCC2)c2ccc(Cl)cc2)CC1 (centres undefined) | 9.1% |
| O=C(Cn1ncc2c(=O)oc3ccccc3c21)N1CCc2ccccc2C1 | -15.7% |
| CCN(CC(=O)Nc1ccccc1C(=O)OC)S(=O)(=O)c1ccc(OC)cc1 | 1.1% |
| CCOC(=O)C1=C(N)n2c(s/c(=C\c3cccnc3)c2=O)=C(C(=O)OC)C1c1cccnc1 (centres undefined) | 10.6% |
| O=C1c2ccccc2CCC1C(O)c1ccccn1 (centres undefined) | -15% |
| COc1ccccc1-c1cc(C(=O)Nc2c(F)cc(F)cc2Br)no1 | -10.6% |
| N#Cc1cn(Cc2cccc(Cl)c2)c2ccccc12 | 56.1% (active) |
| O=C(Nc1ccc(N2CCCCC2)cc1)c1ccc(F)cc1 | 23.5% |
| Cc1cc(C(=O)NCc2ccccc2)c(=O)[nH]c1C | -2.3% |
| COc1ccccc1-c1nn2c(-c3ccccc3Cl)nnc2s1 | -14.1% |
| CN1CCN(C(c2cccnc2)c2ccc3cccnc3c2O)CC1 (centres undefined) | -9.1% |
| OCCSc1nc(-c2cccnc2)nc2ccccc12 | 5.1% |
| CC(=O)Nc1nonc1NC(C)=O | -3.4% |
| O=C(NCc1cccnc1)c1cc(-c2ccco2)on1 | 1.9% |
